Assay outcomes: PubChem, several laboratories
BJeLR lethal = kills HRASV12-expressing BJeLR cells. BJeLR (HRASV12) viability, CellTiter-Glo ATP luminescence, 48 h. inhibition, % (no concentration beside the values). actives 0.17% (n = 300,000). AID 1554; in the data active means inhibition above about 50%
SARS 3CLpro inh-1 = SARS-CoV 3CLpro protease inhibition; P0C6X7; recombinant SARS-CoV 3CLpro, quenched FRET peptide cleavage; inhibition, % at 6 µM; actives 0.14% (n = 290,000); AID 1706; in the data active means inhibition above about 12%
PriA SSB inh = inhibitors of Klebsiella pneumoniae PriA binding to SSB C-terminal tail; AlphaScreen SSBct-PriA binding, biotinylated peptide; inhibition, % at 33 µM; actives 0.6% (n = 430,000); in the data active means inhibition mostly above about 37%, no sharp cut-off; inactive means mostly below about 20%
SARS 3CLpro inh-2 = SARS 3CLpro inhibition, confirmation assay | shares compounds with SARS 3CLpro inh-1 | inhibition, % at 6 µM | actives 36% (n = 380) | QFRET protease activity assay; in the data active means inhibition above about 13%
A number is an active result; – = inactive; · = no result shown. Hits are enriched below; roughly 0.78% of the tested compounds scored in any of these assays.

SMILES | BJeLR lethal | SARS 3CLpro inh-1 | PriA SSB inh | SARS 3CLpro inh-2
CCc1cc(C(=O)c2ccc(C)cc2)c(NC(=O)CCl)s1 | – | 20 | – | 44
CCc1ccc2c(c1)C(NC(C)=O)C(=O)N2CCN1CCOCC1 (stereo unspecified) | – | 14 | – | 50
Cc1ccc(-n2ncc3c(=O)[nH]c(-n4nc(C)cc4NC(=O)c4cc(=O)c5ccccc5o4)nc32)cc1 | · | · | – | ·
COc1ccc(N2CC(c3nc4ccccc4n3C/C=C/c3ccccc3)CC2=O)cc1 (stereo unspecified) | · | · | – | ·
CN(C)c1ccc(C=C2C(=O)NC(=S)NC2=O)cc1 | · | · | – | ·
O=C(CCCNS(=O)(=O)c1ccc(Cl)cc1)N1CCN(c2ccccn2)CC1 | · | · | – | ·
COc1ccc(-n2nc([N+](=O)[O-])c(=NCCc3cccc(C)c3)n2O)cc1 | – | – | – | ·
COCC(=O)N1CCc2nc(NC(=O)C3CCC3)sc2C1 | · | · | – | ·
CC(NC(=O)Oc1ccccc1)C(c1cccs1)N1CCN(c2ccc(F)cc2)CC1 (stereo unspecified) | · | · | – | ·
O=C(NCCCNc1ccc([N+](=O)[O-])cc1)C(F)(F)F | – | – | – | ·
CCc1nnsc1C(=O)Nc1ccc(C)cc1 | · | · | – | ·
COCCN1CCC(CNC(=O)c2ccc(C(F)(F)F)cc2)CC1 | · | · | – | ·
Cc1cc(=O)n(CC(=O)Nc2ccccc2F)c(N)n1 | · | · | – | ·
Nc1c(C(O)(C(F)(F)F)C(F)(F)F)cc(C(O)(C(F)(F)F)C(F)(F)F)c2ccccc12 | – | 14 | – | –
C/C(=N\N=C(/N)SC1CC(=O)N(c2cccc(Cl)c2)C1=O)c1cccs1 (stereo unspecified) | – | 13 | · | –
Cc1nnc(C2CCCN(C(=O)c3ccccc3)C2)s1 (stereo unspecified) | · | · | – | ·
Cc1ccc(S(=O)(=O)Nc2cc(-c3ccccc3)nn2C)cc1Cl | – | 14 | – | –
Cc1cc2c(cc1C)C(c1ccccc1F)CC(=O)N2 (stereo unspecified) | – | 13 | – | –
CN(C)S(=O)(=O)c1ccc(C(=O)NCC(C)(O)c2ccc(-c3ccccc3)cc2)cc1 (stereo unspecified) | · | · | – | ·
COc1ccc(-c2nc3ccccn3c2NCc2ccc3c(c2)OCO3)cc1 | – | – | – | ·
COc1cc(C(=O)N2CCC3(CC2)NCCc2[nH]cnc23)cc(OC)c1OC | – | – | – | ·
O=[N+]([O-])c1cccc(N/N=C/c2ccc(N3CCOCC3)cc2)c1 | – | – | · | ·
COc1ccc(N2CCN(C(=O)CCS(=O)(=O)c3ccc4c(c3)NC(=O)C(C)S4)CC2)cc1 (stereo unspecified) | – | – | – | ·
Cc1ccc(C)c(N2CCN(C(=O)CCS(=O)(=O)c3ccc4c(c3)NC(=O)C(C)S4)CC2)c1 (stereo unspecified) | – | 13 | – | –
O=C(CCl)N=c1sccn1Cc1ccc(Cl)cc1Cl | – | 33 | – | 63
SMILES | BJeLR lethal | SARS 3CLpro inh-1 | PriA SSB inh | SARS 3CLpro inh-2
COc1ccc(NS(=O)(=O)c2ccc(C)cc2)c([N+](=O)[O-])c1 | – | – | – | ·
COc1ccc(-c2n[nH]c(C(F)(F)F)c2-c2cc3ccccc3o2)c(O)c1 | – | 14 | – | –
COc1cccc(C(C(=O)Nc2ccc(F)cc2)N(C(=O)Cn2nnc3ccccc32)C2CC2)c1 (stereo unspecified) | – | 33 | – | 37
O=C(O)c1ccccc1NS(=O)(=O)c1ccc(NNC(=S)Nc2ccc(OC(F)F)cc2)c([N+](=O)[O-])c1 | – | 13 | – | –
CCOC(=O)c1ccc(NC(=O)NNC(=O)c2ccc(=O)n(Cc3ccc(C)cc3)c2)cc1 | · | · | – | ·
Cc1cc(C)cc(NC(=O)[C@H](Cc2c[nH]c3ccccc23)NC(=O)[C@@H]2Cc3ccccc3CN2)c1 | – | – | – | ·
O=C(CCn1cnc2ccccc21)N/N=C\c1cccs1 | · | · | – | ·
COCc1[nH]nc2c1C(c1c(F)cccc1Cl)C(C#N)=C(N)O2 (stereo unspecified) | · | – | – | ·
O=C(CN1C(=O)COc2ccccc21)Nc1ccncc1 | · | · | – | ·
Cc1cc(C(=O)c2ccc(Cl)cc2)c(NC(=O)CCl)s1 | – | – | – | ·
CCOc1cc(C(=O)Nc2ccc(-n3nnn(C)c3=O)cc2)cc(OCC)c1OCC | · | · | – | ·
CCc1nnc(NS(=O)(=O)c2ccc(NC(=O)/C=C/c3ccccc3Cl)cc2)s1 | – | 13 | – | –
Cn1c(=NC(=O)c2cccs2)sc2cccc(Cl)c21 | · | · | – | ·
Cc1ccc(S(=O)(=O)Nc2c(S(=O)(=O)c3ccc(C)cc3)c3nc4ccccc4nc3n2CCc2ccccc2)cc1 | · | · | – | ·
CC(C)=NOC(=O)c1cn(-c2ccccc2)nc1-c1ccc(F)cc1 | · | · | – | ·
O=C(Nc1cnn([C@H]2CCOC2)c1)c1cc2ccccc2o1 | · | · | – | ·
CN1CCN2c3ccc(N)cc3CC3(C(=O)NC(=O)NC3=O)C2C1 (stereo unspecified) | – | 22 | – | 63
CCCOc1c(OC)cccc1C1CC(=O)Nc2cc(OC)c(OC)c(OC)c21 (stereo unspecified) | – | – | – | ·
CCOC(=O)c1c(NC(=O)CCSc2nnc3ccc4ccccc4n23)sc2c1CCCC2 | · | · | – | ·
Cc1noc(-c2ccc(N)cc2)n1 | · | · | – | ·
CC(C)(C)NCC(O)COc1ccc(C23CC4CC(CC(C4)C2)C3)cc1 (stereo unspecified) | · | · | – | ·
CCOC(=O)c1c(NC(=O)CCl)sc(CN(C)C)c1-c1ccccc1 | – | 31 | – | 59
Cc1ccc(S(=O)(=O)Nc2cc(-c3ccccc3)nn2C)cc1 | – | – | – | ·
CC(C)(C)c1csc(NC(=O)c2cccc(NS(=O)(=O)c3ccc(F)cc3)c2)n1 | · | · | – | ·
CC(C(=O)NC(c1cccnc1)C1CCOCC1)n1cccn1 (stereo unspecified) | · | · | – | ·
SMILES | BJeLR lethal | SARS 3CLpro inh-1 | PriA SSB inh | SARS 3CLpro inh-2
COc1ccccc1-n1c(C)c(C(=O)O)c2cc(OC)c3ccccc3c21 | – | 14 | – | –
COc1cccc(C(C(=O)NCC2CCCO2)N(C(=O)Cn2nnc3ccccc32)c2ccc(NC(C)=O)cc2)c1 (stereo unspecified) | – | 31 | – | 34
COc1cc(OC)cc(C(=O)Nc2nc(CC(=O)Nc3cc(Cl)ccc3OC)cs2)c1 | · | · | – | ·
Cc1ccc(C(=O)C2=C(O)C(=O)N(Cc3cccnc3)C2c2ccc(OC(C)C)cc2)o1 (stereo unspecified) | – | 13 | – | –
Cc1noc(C)c1S(=O)(=O)Nc1ccc(C(=O)Nc2ccc(OC(F)(F)F)cc2)cc1 | – | 13 | – | –
COc1cccc(N(C(=O)c2cnccn2)C(C(=O)NC2CCCCC2)c2ccc(Cl)cc2)c1 (stereo unspecified) | – | – | – | ·
COc1cccc(CNCCc2c[nH]c3ccccc23)c1OCc1ccc(F)cc1 | – | – | – | ·
COc1cc(C2=NOC(C(=O)NCc3cccs3)C2)cc(OC)c1OC (stereo unspecified) | – | – | – | ·
O=C(CCl)N=c1sccn1Cc1ccccc1Cl | 110 | 41 | – | 58
O=C(CSCc1ccccc1)NCC1CCN(c2ccncc2)CC1 | · | · | – | ·
CC(C)c1onc(C(=O)N2CCN(c3ccccc3)CC2)c1[N+](=O)[O-] | – | – | – | ·
CSc1ccccc1NC(=O)c1cccc(-n2cnnn2)c1 | · | · | – | ·
CCN(CC)CCN(C(=O)c1ccc(S(=O)(=O)N(C)C2CCCCC2)cc1)c1nc2c(C)cccc2s1 | – | – | – | ·
CC(=O)n1cc(N(C(=O)CCl)c2ccc([N+](=O)[O-])cc2)c2ccccc21 | – | 14 | – | 36
